PubChem BioAssay (Tox21)
Where “and” joins values, the source holds several entries; their conditions need not be identical. Equal values may be shown once. Inconclusive results are not listed. The source holds several records for some structures; these can differ, active in one and inactive in another. Calls of active or inactive are those of the source. Unless noted, calls follow the shape of the full dose curve.

Assays:
[1] = Nuclear factor erythroid 2-related factor 2/antioxidant responsive element (Nrf2/ARE) small molecule agonists: qHTS cell viability counter screen in human keratinocytes (AID 1919968; active = well fitted curve in the direction sought with a large enough effect in the repeat runs; an effect the other way counts as inactive or inconclusive; also: nearly all actives have a fitted effect of over 55% in size; also: potency is read from the fitted curve at half-maximal effect)
Outline: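 Seed 1,500 KeratinoSens cells per well, then incubate 5 h at 37 C/5% CO2. Add compounds in DMSO and incubate 23 h. Add CellTiter-Fluor, wait 1 h and read fluorescence.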

[2] = Nuclear factor erythroid 2-related factor 2/antioxidant responsive element (Nrf2/ARE) small molecule agonists: luciferase reporter gene qHTS assay in human keratinocytes (AID 1919969); also: nearly all actives have a fitted effect of over 35% in size; also: potency is read from the fitted curve at half-maximal effect
[3] = target: Gonadotropin-releasing hormone receptor (Homo sapiens) (UniProt P30968); test: Human gonadotropin-releasing hormone receptor (GnRHR) small molecule agonists, calcium flux assay in GnRHR-HEK293 cells (AID 1920063); also: nearly all actives have a fitted effect of over 35% in size
Outline: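 Cells: HEK293 stably expressing human GnRHR. Steps: overnight (18 h) culture, 1 h calcium dye loading at 37 C, compound addition, kinetic fluorescence read at 480/540 nm. Each compound tested at 15 concentrations in triplicate.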

[4] = G protein-coupled receptor (GPCR) small molecule agonists, calcium flux assay: HEK293 wild type cell line counter screen (AID 1920065)
Outline: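 Counter-screen of the Tox21 10K library for non-specific calcium release: dye-loaded cells received compounds in DMSO and were monitored by kinetic fluorescence (480/540 nm, 3 min). Fifteen concentrations, run in triplicate.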

[5] = p53 small molecule agonists, cell-based qHTS assay with rat liver microsomes (AID 1963578)
Outline: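 Cells carrying a p53 response element–beta-lactamase reporter were plated and rested 5 h, then dosed with compound in DMSO plus rat liver microsomes and NADPH, each at 0.5 mg/mL final. After 16 h at 37 C, LiveBLAzer substrate was added for 2 h.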

[6] = p53 small molecule agonists, cell-based qHTS assay with human liver microsomes: qHTS cell viability counter screen (AID 1963579); also: nearly all actives have a fitted effect of over 45% in size
Outline: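 Cytotoxicity counter screen: p53RE-bla, 4,000 cells/well; 5 h settle, 37 C/5% CO2; cpd + HLM 0.5 mg/mL + NADPH 0.5 mg/mL (final); 16 h, 37 C; CellTiter-Glo, 30 min RT, luminescence.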

[7] = p53 small molecule agonists, cell-based qHTS assay with rat liver microsomes: qHTS cell viability counter screen (AID 1963580); also: nearly all actives have a fitted effect of over 45% in size; also: potency is read from the fitted curve at half-maximal effect
Outline: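 p53RE-bla HCT-116 cells (4,000/well) rested 5 h at 37 C, then given Tox21 compounds in DMSO with rat liver microsomes (0.5 mg/mL final) plus NADPH (0.5 mg/mL final) for 16 h at 37 C. Viability read by CellTiter-Glo luminescence after 30 min at room temperature.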

[8] = p53 small molecule agonists, cell-based qHTS assay: qHTS cell viability counter screen (AID 1963581); also: nearly all actives have a fitted effect of over 45% in size
Outline: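 Cells: HCT-116 with p53 response element-driven beta-lactamase. Treatment: 16 h, 37 C, compounds in DMSO. Read: CellTiter-Glo luminescence after 30 min RT.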

[9] = p53 small molecule agonists, cell-based qHTS assay (AID 1963582; active = well fitted activation curve with a large enough effect in the signal ratio in the repeat runs, not every such curve was filed as active; the % refers to the signal ratio)
Outline: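 Quantitative HTS in p53RE-bla cells: after a 5 h settling period, compounds delivered in DMSO were left on cells for 16 h at 37 C, and reporter induction was measured as fluorescence following 2 h substrate loading.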

[10] = target: 5-hydroxytryptamine receptor 2A (Homo sapiens) (UniProt P28223); test: 5-hydroxytryptamine receptor 2A (HTR2A) small molecule agonists, cell-based qHTS assay (AID 1963587); also: nearly all actives have a fitted effect of over 30% in size
Outline: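 HTR2A-CHO cells, plated 18 h at 37 C/5% CO2, dye-loaded 1 h at 37 C; compounds in DMSO added by pin tool (agonist mode). Intracellular calcium flux read as kinetic fluorescence on FDSS over 2 min at 1 s intervals.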

[11] = target: Muscarinic acetylcholine receptor M1 (Homo sapiens) (UniProt P11229); test: Cholinergic receptor muscarinic 1 (CHRM1) small molecule antagonists, cell-based qHTS assay (AID 1963588); also: nearly all actives have a fitted effect of over 40% in size
Outline: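 CHRM1-CHO calcium-flux assay, antagonist mode. Cells were seeded 18 h, dye-loaded 1 h at 37 C and given compound for 5 min at RT, then acetylcholine was added at 50nM. FDSS fluorescence was read 3 min; 15 concentrations, three runs.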

[12] = target: Muscarinic acetylcholine receptor M1 (Homo sapiens) (UniProt P11229); test: Cholinergic receptor muscarinic 1 (CHRM1) small molecule agonists, cell-based qHTS assay (AID 1963589); also: nearly all actives have a fitted effect of over 35% in size
Outline: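 Agonist-mode qHTS in CHO cells stably carrying human muscarinic M1. Intracellular calcium is tracked by fluorescence every second after compound transfer; each compound runs at 15 concentrations in three independent runs.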

[13] = cAMP Responsive Elements (CRE) small molecule agonists, cell-based qHTS assay (AID 1963590)
Outline: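 Agonist mode qHTS in CRE-bla HEK 293T cells: compounds dosed from DMSO for 3 h at 37 C/5% CO2, followed by LiveBLAzer B/G FRET substrate for 2 h at room temperature.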

[14] = cAMP Responsive Elements (CRE) small molecule antagonists, cell-based qHTS assay (AID 1963591; active = well fitted inhibition curve with a large enough effect in the signal ratio in the repeat runs, not every such curve was filed as active; the % refers to the signal ratio)
Outline: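 Antagonist mode: test compounds are co-incubated with the adenylyl cyclase activator NKH477 (0.25 uM final) on CRE-bla HEK293T cells for 3 h at 37 °C, followed by LiveBLAzer substrate loading.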

[15] = target: Beta-2 adrenergic receptor (Homo sapiens) (UniProt P07550); test: Adrenergic beta2 receptor (ADRB2) small molecule agonists, cell-based qHTS assay (AID 1963593);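 also: CHO cells stably overexpressing human ADRB2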
Outline: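 CHO cells stably over-expressing ADRB2 were plated overnight at 37C, then dosed with compounds plus a stimulation mix containing 100uM IBMX and 25uM Ro-20-1724 for 0.5hr at room temperature. cAMP was measured by HTRF competition, 1hr.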

[16] = target: D(2) dopamine receptor (Homo sapiens) (UniProt P14416); test: Dopamine D2 receptor (DRD2) small molecule agonists, cell-based qHTS assay (AID 1963594); also: nearly all actives have a fitted effect of over 35% in size
Outline: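 HEK293 cells stably expressing DRD2 were cultured 24 h at 37 C, then given Ro20-1724 (0.1 mM final) and compounds for 10 min at room temperature. NKH477 (200nM) was then added for 30 min. cAMP was read by HTRF.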

[17] = target: D(2) dopamine receptor (Homo sapiens) (UniProt P14416); test: Dopamine D2 receptor (DRD2) small molecule antagonists, cell-based qHTS assay (AID 1963595; active = well fitted inhibition curve with a large enough effect in the signal ratio in the repeat runs, with a control signal flat; the % refers to the signal ratio)
Outline: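 Stable D2 receptor HEK293 line, 24 h after seeding. Compound preincubated 10 min, then quinpirole (12 nM) with forskolin analogue NKH477 (200 nM), 30 min, room temperature. Detection by time-resolved FRET of cAMP.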

[18] = target: KiSS-1 receptor (Homo sapiens) (UniProt Q969F8); test: Human kisspeptin (KISS1R) small molecule agonists, calcium flux assay in KISS1R-HEK293 cells (AID 1920064; active = well fitted curve in the direction sought with a large enough effect in the repeat runs; an effect the other way counts as inactive or inconclusive)
Outline: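 Cells plated and incubated 18 h; dye added, 1 h at 37 C; compounds in DMSO pinned in; signal read at 480/540 nm every second for 3 min. Each compound tested at 15 concentrations in triplicate.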

[19] = target: 5-hydroxytryptamine receptor 2A (Homo sapiens) (UniProt P28223); test: 5-hydroxytryptamine receptor 2A (HTR2A) small molecule antagonists, cell-based qHTS assay (AID 1963586); also: nearly all actives have a fitted effect of over 45% in size
Outline: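 Antagonist-mode intracellular calcium assay: DOI (4 nM) added after 5 min compound pre-incubation at room temperature to dye-loaded HTR2A-CHO cells. Fluorescence followed for 3 min, sampled every second.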

[20] = target: Beta-2 adrenergic receptor (Homo sapiens) (UniProt P07550); test: Adrenergic beta2 receptor (ADRB2) small molecule antagonists, cell-based qHTS assay (AID 1963592); also: nearly all actives have a fitted effect of over 50% in size; also: potency is read from the fitted curve at half-maximal effect
Outline: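 Cells (CHO, stable ADRB2 overexpression) incubated 18-20hr at 37C; compounds added from DMSO; agonist mix (1nM isoproterenol, 100uM IBMX, 25uM Ro-20-1724) added; 0.5hr RT; d2-cAMP and anti-cAMP-cryptate added; 1hr RT; 665/615 nm read.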

Measured: Potency

Beta-2 adrenergic receptor (Homo sapiens), sequence (P07550 whole entry, looked up): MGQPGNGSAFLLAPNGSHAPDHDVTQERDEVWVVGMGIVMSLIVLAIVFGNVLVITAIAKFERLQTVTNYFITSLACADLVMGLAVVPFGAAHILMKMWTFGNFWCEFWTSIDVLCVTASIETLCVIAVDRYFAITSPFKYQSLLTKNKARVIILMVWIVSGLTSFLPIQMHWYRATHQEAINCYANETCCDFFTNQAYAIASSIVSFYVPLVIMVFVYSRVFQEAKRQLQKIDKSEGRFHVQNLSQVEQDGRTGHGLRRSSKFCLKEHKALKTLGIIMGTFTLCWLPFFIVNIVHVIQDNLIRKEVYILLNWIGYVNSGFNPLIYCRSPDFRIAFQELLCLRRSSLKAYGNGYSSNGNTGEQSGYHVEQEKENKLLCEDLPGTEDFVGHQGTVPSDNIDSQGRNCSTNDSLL
Muscarinic acetylcholine receptor M1 (Homo sapiens), sequence (P11229 whole entry, looked up): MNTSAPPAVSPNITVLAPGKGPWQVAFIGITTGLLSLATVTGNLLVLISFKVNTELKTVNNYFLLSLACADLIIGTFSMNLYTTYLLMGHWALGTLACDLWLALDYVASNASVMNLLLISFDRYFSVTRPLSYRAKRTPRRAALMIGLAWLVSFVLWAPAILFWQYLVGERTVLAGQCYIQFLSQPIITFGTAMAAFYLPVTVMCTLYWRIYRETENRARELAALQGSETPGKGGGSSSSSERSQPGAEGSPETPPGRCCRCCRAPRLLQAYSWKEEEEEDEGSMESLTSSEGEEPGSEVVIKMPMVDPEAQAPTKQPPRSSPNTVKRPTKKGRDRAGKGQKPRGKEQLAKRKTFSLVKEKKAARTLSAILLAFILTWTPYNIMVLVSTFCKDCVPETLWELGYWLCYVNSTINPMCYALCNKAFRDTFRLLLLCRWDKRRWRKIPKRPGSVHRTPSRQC
5-hydroxytryptamine receptor 2A (Homo sapiens), sequence (P28223 whole entry, looked up): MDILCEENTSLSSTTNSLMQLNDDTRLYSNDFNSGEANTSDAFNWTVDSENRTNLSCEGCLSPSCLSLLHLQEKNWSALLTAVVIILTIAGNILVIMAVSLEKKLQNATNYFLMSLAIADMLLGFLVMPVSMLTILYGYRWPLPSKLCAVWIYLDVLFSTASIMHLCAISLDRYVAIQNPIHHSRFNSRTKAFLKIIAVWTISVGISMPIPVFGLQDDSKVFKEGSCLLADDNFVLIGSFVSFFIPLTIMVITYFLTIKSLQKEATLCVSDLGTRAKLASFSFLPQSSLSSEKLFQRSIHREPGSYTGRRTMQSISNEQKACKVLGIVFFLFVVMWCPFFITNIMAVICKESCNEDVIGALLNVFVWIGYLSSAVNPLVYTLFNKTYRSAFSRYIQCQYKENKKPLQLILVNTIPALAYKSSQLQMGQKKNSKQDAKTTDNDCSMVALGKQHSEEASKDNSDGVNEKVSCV
D(2) dopamine receptor (Homo sapiens), sequence (P14416 whole entry, looked up): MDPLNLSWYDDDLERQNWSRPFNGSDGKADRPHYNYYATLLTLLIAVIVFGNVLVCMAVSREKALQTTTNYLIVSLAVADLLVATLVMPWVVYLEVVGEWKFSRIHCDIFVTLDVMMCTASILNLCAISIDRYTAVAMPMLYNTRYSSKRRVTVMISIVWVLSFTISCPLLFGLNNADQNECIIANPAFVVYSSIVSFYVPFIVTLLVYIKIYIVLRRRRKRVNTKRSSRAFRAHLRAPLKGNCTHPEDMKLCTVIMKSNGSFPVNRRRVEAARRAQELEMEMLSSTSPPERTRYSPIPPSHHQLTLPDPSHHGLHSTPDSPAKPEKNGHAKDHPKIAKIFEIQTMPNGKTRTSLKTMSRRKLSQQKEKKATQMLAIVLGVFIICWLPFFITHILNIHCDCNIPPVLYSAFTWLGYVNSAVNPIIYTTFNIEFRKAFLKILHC
Gonadotropin-releasing hormone receptor (Homo sapiens), sequence (P30968 whole entry, looked up): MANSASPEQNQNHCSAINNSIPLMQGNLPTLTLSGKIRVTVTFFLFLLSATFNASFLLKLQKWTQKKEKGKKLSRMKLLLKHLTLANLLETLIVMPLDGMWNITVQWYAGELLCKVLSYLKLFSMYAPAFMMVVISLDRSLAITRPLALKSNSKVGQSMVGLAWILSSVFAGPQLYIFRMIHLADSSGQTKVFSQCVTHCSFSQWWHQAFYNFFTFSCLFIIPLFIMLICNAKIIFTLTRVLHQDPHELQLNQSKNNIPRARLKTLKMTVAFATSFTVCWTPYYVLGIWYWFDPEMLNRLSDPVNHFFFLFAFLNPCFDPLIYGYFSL
KiSS-1 receptor (Homo sapiens), sequence (Q969F8 whole entry, looked up): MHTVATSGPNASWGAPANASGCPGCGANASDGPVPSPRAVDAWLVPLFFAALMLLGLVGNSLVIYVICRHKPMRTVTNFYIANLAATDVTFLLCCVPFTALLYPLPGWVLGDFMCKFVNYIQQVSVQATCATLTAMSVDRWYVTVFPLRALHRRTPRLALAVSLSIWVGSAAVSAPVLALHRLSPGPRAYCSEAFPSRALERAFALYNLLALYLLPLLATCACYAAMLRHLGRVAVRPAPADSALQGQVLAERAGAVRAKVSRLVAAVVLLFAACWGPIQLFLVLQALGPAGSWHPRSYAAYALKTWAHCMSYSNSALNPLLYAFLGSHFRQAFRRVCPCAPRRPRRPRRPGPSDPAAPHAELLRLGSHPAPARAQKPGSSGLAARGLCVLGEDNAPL

Cc1cc(C(C)(C)C)c(O)c(C(C)(C)C)c1
active: [2] 24.4 µM and 48.6 µM
not listed: [18] | [19] | [20]
inactive: all other assays above

CC1(C)OC[C@@H]2O[C@@]3(C(=O)O)OC(C)(C)O[C@H]3[C@@H]2O1
not listed: [4] | [5] | [9]
inactive: all other assays above

CCOC(=O)c1ccc(O)cc1
not listed: [4] | [7] | [15]
inactive: all other assays above

Cc1cc(=O)[nH]c(C(C)C)n1
not listed: [10] | [11] | [16] | [17] | [18]
inactive: all other assays above

Cc1ccc(C)c(O)c1
not listed: [11] | [18]
inactive: all other assays above

Clc1ccccn1
not listed: [18]
inactive: all other assays above

CC(CCl)OP(=O)(OC(C)CCl)OC(C)CCl (stereo not given)
not listed: [18]
inactive: all other assays above

CCCCN(CCCC)CCCC
not listed: [10] | [18]
inactive: all other assays above

CCCCCCCCCCCCCCCC(=O)O
not listed: [18]
inactive: all other assays above

CC(C)(C)NC(=O)[C@H]1CC[C@H]2[C@@H]3CC[C@H]4NC(=O)C=C[C@]4(C)[C@H]3CC[C@]12C
not listed: [4] | [10] | [11] | [12] | [13] | [14] | [19] | [20]
inactive: all other assays above

Cc1cc(Cc2cc(C)cc(C(C)(C)C)c2O)c(O)c(C(C)(C)C)c1
34.6 µM (active) and inactive: [20]
active: [1] 13.8 µM and 13.7 µM
inactive and 36.3 µM (active): [7]
not listed: [4] | [6] | [9] | [13] | [14] | [15] | [17]
inactive: all other assays above

OC[C@@H](O)[C@@H](O[C@@H]1O[C@H](CO)[C@H](O)[C@H](O)[C@H]1O)[C@H](O)[C@@H](O)CO
not listed: [12] | [15] | [16] | [18]
inactive: all other assays above
